# Unmarked numbers belong to inactive results. Inconclusive results are not listed. This is one part of the list. Active and inactive are the calls of the source. Unless noted, the call rests on the fitted dose curve; in most records, active means well fitted curve in the direction sought with a large enough effect; inconclusive means small, poorly fitted or top-dose-only effect, or another doubt; inactive means no such curve, though single readings can be large; an effect the other way counts as inactive or inconclusive.
# Columns and labels:
# [1] = target: Tyrosyl-DNA phosphodiesterase 1 (Homo sapiens) (UniProt Q9NUW8); assay: Confirmation Assay for Inhibitors of Tyrosyl-DNA Phosphodiesterase (TDP1) (AID 489007); conditions: recombinant human TDP1 enzymatic activity, dose-response; further: potency means the concentration at half of the fitted maximal effect; nearly all actives have a fitted effect of over 40% in size
# Sequence of Tyrosyl-DNA phosphodiesterase 1 (Homo sapiens) (Q9NUW8 whole entry, looked up): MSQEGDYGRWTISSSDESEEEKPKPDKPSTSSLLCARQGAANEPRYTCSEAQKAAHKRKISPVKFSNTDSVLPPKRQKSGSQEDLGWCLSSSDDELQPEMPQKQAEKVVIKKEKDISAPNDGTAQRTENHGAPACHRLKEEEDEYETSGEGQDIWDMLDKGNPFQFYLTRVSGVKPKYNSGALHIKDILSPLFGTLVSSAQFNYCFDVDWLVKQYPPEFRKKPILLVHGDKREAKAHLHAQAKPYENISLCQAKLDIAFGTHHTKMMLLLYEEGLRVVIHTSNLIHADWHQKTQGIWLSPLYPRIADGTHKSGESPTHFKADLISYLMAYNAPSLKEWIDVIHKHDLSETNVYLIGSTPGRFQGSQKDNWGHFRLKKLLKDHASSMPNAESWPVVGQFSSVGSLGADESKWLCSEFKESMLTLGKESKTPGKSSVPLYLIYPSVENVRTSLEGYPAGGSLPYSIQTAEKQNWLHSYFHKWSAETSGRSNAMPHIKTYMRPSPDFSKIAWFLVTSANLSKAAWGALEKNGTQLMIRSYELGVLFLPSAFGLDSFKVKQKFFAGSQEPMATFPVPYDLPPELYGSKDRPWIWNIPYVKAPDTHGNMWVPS
# Procedure, shortened: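 Confirmation of primary-screen follow-ups in a qHTS format. Substrate cleavage by Tdp1 (1 nM) of a 3'-phosphotyrosine-FITC, 5'-biotin oligo (15 nM) was monitored as decreased AlphaScreen signal after a 5 min room-temperature reaction.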
# [2] = target: Tumor susceptibility gene 101 protein (Homo sapiens) (UniProt Q99816); assay: qHTS Assay for Iinhibitors of HIV-1 Budding by Blocking the Interaction of PTAP/TSG101: Hit Validation (AID 651600); conditions: PTAP peptide/TSG101 UEV interaction, biochemical assay; series mostly up to 57.5 µM; further: on the % scale 0 is the no-effect control and ±100 the full control effect; nearly all actives have a fitted effect of over 70% in size
# Sequence of Tumor susceptibility gene 101 protein (Homo sapiens) (Q99816 whole entry, looked up, the tested form may be a part): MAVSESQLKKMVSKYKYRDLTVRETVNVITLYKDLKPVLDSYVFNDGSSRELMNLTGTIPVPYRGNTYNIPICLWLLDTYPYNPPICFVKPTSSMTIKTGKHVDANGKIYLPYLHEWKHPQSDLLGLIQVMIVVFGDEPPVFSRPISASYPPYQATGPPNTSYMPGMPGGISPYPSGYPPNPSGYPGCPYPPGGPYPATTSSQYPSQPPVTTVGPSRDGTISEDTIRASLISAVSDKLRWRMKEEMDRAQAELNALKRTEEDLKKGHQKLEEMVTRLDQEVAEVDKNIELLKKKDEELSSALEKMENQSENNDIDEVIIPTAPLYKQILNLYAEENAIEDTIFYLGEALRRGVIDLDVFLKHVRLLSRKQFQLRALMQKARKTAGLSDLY
# Procedure, shortened: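 Compounds are added to the Tsg101 binding domain (10 uM final) in pH 7.5 HEPES buffer. FITC-PTAP peptide follows at 50 nM final. After 20 min at r.t., polarized FITC emission is measured.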
# [3] = target: DNA polymerase iota (Homo sapiens) (UniProt Q9UNA4); assay: qHTS for Inhibitors of Polymerase Iota: Confirmatory Assay for Cherry-picked Compounds (AID 720496); conditions: Pol iota primer extension, TAMRA/BHQ fluorescence; further: potency means the concentration at half of the fitted maximal effect
# Sequence of DNA polymerase iota (Homo sapiens) (Q9UNA4 whole entry, looked up): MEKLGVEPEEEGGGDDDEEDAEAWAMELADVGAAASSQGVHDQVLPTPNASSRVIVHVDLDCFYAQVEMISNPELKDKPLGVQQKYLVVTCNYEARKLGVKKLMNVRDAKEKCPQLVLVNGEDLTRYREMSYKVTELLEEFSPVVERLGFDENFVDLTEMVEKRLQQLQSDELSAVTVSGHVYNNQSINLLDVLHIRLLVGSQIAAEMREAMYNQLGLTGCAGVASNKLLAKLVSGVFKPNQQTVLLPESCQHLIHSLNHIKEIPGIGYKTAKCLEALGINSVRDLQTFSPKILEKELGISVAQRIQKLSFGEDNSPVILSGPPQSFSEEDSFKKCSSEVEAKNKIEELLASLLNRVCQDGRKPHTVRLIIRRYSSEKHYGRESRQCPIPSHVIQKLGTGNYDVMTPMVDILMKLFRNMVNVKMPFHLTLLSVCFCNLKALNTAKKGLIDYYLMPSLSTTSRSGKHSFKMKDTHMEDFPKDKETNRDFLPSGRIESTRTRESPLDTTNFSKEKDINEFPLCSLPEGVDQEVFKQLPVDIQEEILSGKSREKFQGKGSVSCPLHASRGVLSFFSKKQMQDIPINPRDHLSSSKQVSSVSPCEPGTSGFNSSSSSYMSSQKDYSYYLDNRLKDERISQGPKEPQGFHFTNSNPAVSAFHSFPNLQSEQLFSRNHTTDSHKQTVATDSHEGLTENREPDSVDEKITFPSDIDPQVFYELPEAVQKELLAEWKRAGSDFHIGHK
# Procedure, shortened: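 Read-out is TAMRA fluorescence (525 nm excitation, 598 nm emission) at 0 and 10 min. It reflects strand displacement from a BHQ-2-quenched template by 10 nM Pol iota, with 50 nM final substrate after 15 min compound preincubation.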
# [4] = target: DNA polymerase eta (Homo sapiens) (UniProt Q9Y253); assay: qHTS for Inhibitors of Polymerase Eta: Confirmatory Assay for Cherry-picked Compounds (AID 720502); conditions: Pol eta primer extension, TAMRA/BHQ fluorescence, 10 min; further: potency means the concentration at half of the fitted maximal effect
# Sequence of DNA polymerase eta (Homo sapiens) (Q9Y253 whole entry, looked up): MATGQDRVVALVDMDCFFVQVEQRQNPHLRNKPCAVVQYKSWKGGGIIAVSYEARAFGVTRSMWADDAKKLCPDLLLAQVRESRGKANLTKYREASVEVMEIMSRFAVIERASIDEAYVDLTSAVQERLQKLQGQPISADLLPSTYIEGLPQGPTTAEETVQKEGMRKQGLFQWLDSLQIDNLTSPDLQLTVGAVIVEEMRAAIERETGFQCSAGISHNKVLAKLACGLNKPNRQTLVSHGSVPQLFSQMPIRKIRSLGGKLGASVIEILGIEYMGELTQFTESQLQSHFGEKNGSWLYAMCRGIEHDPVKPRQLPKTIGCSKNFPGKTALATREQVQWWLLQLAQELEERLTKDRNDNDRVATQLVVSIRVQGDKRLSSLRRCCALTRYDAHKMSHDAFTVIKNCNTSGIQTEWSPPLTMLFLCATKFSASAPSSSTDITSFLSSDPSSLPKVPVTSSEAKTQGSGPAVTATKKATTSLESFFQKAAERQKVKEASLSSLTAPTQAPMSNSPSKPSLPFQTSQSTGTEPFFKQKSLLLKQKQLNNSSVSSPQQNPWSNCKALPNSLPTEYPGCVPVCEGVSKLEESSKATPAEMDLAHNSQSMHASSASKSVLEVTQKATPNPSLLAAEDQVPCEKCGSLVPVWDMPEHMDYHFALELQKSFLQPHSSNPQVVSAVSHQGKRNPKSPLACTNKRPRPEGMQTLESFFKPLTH
# Procedure, shortened: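 Quenched-fluorescence replication assay: 10 nM Pol eta, 50 nM substrate final, 15 min compound preincubation at room temperature, 10 min kinetic reaction read at 525/598 nm.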
# [5] = target: Guanine nucleotide-binding protein G(i) subunit alpha-1 (Homo sapiens) (UniProt P63096); assay: qHTS Assay for Inhibitors of RGS12 GoLoco Motif Activity (Green Fluorophore) (AID 879); conditions: Galphai1/FITC-RGS12 GoLoco peptide, fluorescence polarization; series mostly up to 57.1 µM;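 further: 0% = labeled peptide with Gαi1 and full inhibition = labeled peptide alone without protein; negative values mean loss of peptide binding seen as reduced polarization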
# Sequence of Guanine nucleotide-binding protein G(i) subunit alpha-1 (Homo sapiens) (P63096 whole entry, looked up): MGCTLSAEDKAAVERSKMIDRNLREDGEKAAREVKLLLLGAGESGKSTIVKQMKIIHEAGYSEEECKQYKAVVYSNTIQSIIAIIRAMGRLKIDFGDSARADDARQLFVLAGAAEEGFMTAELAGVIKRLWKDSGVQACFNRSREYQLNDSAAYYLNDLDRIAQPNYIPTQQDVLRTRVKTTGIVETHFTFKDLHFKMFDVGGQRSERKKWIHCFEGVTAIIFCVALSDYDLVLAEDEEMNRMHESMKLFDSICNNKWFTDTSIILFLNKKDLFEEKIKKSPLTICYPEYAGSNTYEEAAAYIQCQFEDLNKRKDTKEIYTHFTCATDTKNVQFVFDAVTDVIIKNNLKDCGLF
# Procedure, shortened: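 Fluorescence polarization assay: 50 nM Gαi1 with 10 nM FITC-labeled RGS12 GoLoco peptide in 10 mM Tris pH 7.5, 150 mM NaCl, 0.1 mM GDP, 0.05% NP40, 10 min at room temperature with compound.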
# [6] = qHTS Assay for Identification of Small Molecule Antagonists for NFkB Signaling Pathway (AID 895; active means well fitted inhibition curve with a large enough effect in the signal ratio, with a control signal flat, not every such curve was filed as active; the % refers to the signal ratio; further: on the % scale 0 is the no-effect control and ±100 the full control effect); conditions: NFkB beta-lactamase reporter cells, FRET ratio 460/530, stimulated with 10 pM TNF alpha; series mostly up to 38.3 µM
# Procedure, shortened: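 ME-180 NFkB-bla cells (beta-lactamase under NFkB response element), plated overnight, treated with compound then 10 pM TNF alpha (about EC50) for 5 hrs at 37 C. LiveBLAzer FRET read at 460/530 nm emission, 405 nm excitation.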
# [7] = qHTS Assay for Identification of Small Molecule Agonists for Thrombopoietin (TPO) Signaling Pathway (AID 917); conditions: TPO signaling pathway reporter cells, agonist qHTS, stimulated with TPO at its EC50; series mostly up to 38.5 µM; further: on the % scale 0 is the no-effect control and ±100 the full control effect
# Procedure, shortened: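 Luminescence from a Glycoprotein IIb promoter–driven luciferase reporter served as read-out in murine Ba/F3 cells carrying the human TPO receptor. Cells, deprived of IL-3 overnight, received compounds with 26 pM TPO and were incubated 24 hrs at 37 C.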
# [8] = target: Pyruvate kinase PKM (Homo sapiens) (UniProt P14618); assay: qHTS Assay for Activators of Human Muscle Pyruvate Kinase (AID 954; active means well fitted curve in the direction sought with a large enough effect, not every such curve was filed as active;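 further: 0% = uninhibited enzyme and -100% = no enzyme or full thiadiazolimine inhibition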); conditions: purified human muscle pyruvate kinase, luciferase-coupled luminescence, 1 h; series mostly up to 57.5 µM
# Sequence of Pyruvate kinase PKM (Homo sapiens) (P14618 whole entry, looked up): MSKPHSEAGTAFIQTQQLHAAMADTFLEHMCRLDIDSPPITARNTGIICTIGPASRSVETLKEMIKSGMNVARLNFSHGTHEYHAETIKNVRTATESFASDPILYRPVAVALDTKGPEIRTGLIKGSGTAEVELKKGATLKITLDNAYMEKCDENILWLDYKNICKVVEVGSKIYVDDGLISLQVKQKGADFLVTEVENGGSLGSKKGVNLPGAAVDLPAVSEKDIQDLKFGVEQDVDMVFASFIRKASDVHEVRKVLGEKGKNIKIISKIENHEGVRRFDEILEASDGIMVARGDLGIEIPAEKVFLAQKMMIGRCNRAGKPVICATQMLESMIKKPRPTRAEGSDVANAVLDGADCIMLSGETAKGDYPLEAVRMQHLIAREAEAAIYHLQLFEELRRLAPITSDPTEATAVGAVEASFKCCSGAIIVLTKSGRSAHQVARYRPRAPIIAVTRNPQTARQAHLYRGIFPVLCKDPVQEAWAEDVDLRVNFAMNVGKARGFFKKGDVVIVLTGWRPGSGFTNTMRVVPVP
# Procedure, shortened: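 Enzyme was run at intermediate activity so both inhibitors and activators could be detected. ATP formed from ADP and PEP by 0.1 nM human PKM2 during a 1 h room-temperature incubation was quantified by coupled luciferase luminescence.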
# [9] = target: alpha-glucosidase (Oryza sativa, rice) (UniProt Q653V4); assay: Counterscreen for Glucocerebrosidase Inhibitors: qHTS Assay for Rice alpha-Glucosidase at pH 5.0 (AID 997); conditions: rice alpha-glucosidase enzyme activity; series mostly up to 76.9 µM;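 further: 0% = full activity with enzyme and -100% = basal without enzyme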
# Procedure, shortened: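 Rice alpha-glucosidase (4 nM final) with 400 uM 4-methylumbelliferyl-alpha-D-glucopyranoside in citrate buffer pH 5.0, 20 min at room temperature, stopped at pH 10; fluorescence 365/440 nm, compounds 0.7 nM–77 uM, AC50 from Hill fits.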
# [10] = qHTS Assay for Identification of Small Molecule Agonists for Hypoxia Response Element Signaling Pathway (AID 914; active means well fitted activation curve with a large enough effect in the signal ratio, with a control signal flat, not every such curve was filed as active; the % refers to the signal ratio; further: % of control where 0% means no effect); conditions: ME-180 (cervical carcinoma) HRE-bla reporter, beta-lactamase ratio, CoCl2, 17 h; activation: stronger effect = higher value
# Procedure, shortened: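 Read-out: CCF4 FRET ratio of 460nm to 530nm emission (excitation 405nm) after 2.5 hours at room temperature, taken from HRE-bla ME-180 cells that had been exposed to compound and EC50 CoCl2 for 17 hours.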
# [11] = target: Cytochrome P450 2C9 (Homo sapiens) (UniProt P11712); assay: qHTS Assay for Inhibitors and Substrates of Cytochrome P450 2C9 (AID 883); conditions: recombinant CYP2C9, luciferin-H luminescence, 60 min; series mostly up to 11.4 µM; further: on the % scale 0 is the no-effect control and ±100 the full control effect; nearly all actives have a fitted effect of over 60% in size
# Sequence of Cytochrome P450 2C9 (Homo sapiens) (P11712 whole entry, looked up): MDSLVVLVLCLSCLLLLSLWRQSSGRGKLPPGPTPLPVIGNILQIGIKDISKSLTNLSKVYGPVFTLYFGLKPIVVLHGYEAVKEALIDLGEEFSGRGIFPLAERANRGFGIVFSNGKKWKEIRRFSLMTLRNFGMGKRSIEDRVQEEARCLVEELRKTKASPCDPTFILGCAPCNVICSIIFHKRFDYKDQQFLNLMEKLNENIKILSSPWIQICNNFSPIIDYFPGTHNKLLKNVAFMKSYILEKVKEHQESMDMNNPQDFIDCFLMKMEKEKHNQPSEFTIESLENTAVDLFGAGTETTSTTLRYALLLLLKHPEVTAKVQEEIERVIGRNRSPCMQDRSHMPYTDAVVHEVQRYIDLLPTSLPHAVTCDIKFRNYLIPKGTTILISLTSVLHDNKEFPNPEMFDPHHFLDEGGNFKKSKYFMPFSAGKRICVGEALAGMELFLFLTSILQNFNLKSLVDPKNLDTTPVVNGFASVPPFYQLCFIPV
# Procedure, shortened: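 10nM CYP2C9 + 100uM Luciferin-H (=KM), 25mM KPO4; cpd 10 min 37C; NADPH regen, 60 min 37C; stop/detect with P450 Glo-Buffer 20 min; luminescence. Norm. to 57uM sulphaphenazole as full inhibition.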
# [12] = target: Cytochrome P450 2D6 (Homo sapiens) (UniProt P10635); assay: qHTS Assay for Inhibitors and Substrates of Cytochrome P450 2D6 (AID 891); conditions: recombinant CYP2D6, luciferin-ME EGE luminescence; series mostly up to 11.4 µM;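 further: luciferin methyl ether substrate demethylated by CYP2D6 with NADPH regeneration; on the % scale 0 is the no-effect control and ±100 the full control effect; nearly all actives have a fitted effect of over 60% in size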
# Sequence of Cytochrome P450 2D6 (Homo sapiens) (P10635 whole entry, looked up): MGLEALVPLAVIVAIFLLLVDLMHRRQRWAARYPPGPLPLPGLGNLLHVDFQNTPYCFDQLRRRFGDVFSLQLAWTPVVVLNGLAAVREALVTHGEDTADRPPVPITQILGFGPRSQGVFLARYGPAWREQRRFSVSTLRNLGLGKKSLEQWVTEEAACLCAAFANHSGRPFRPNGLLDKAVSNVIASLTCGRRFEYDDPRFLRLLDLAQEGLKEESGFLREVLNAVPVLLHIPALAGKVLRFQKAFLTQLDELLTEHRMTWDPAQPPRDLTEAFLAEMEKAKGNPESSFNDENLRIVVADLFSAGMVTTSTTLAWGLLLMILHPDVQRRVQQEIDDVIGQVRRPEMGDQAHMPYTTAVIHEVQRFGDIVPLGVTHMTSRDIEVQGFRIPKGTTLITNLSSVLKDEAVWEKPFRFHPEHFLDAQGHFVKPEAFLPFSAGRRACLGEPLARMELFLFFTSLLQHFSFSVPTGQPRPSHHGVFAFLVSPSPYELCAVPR
# Procedure, shortened: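 Human CYP2D6 (5 nM) with 30 uM Luciferin-ME EGE (at Km) in 100 mM KPO4, compound preincubated 10 min, then NADPH regeneration system for 60 min at room temperature. Luciferin read by luminescence; normalized to 1.43 uM quinidine.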
# [13] = target: Cytochrome P450 2C19 (Homo sapiens) (UniProt P33261); assay: qHTS Assay for Inhibitors and Substrates of Cytochrome P450 2C19 (AID 899); conditions: recombinant CYP2C19, luciferin-H EGE luminescence; series mostly up to 11.4 µM; further: on the % scale 0 is the no-effect control and ±100 the full control effect; nearly all actives have a fitted effect of over 60% in size
# Sequence of Cytochrome P450 2C19 (Homo sapiens) (P33261 whole entry, looked up): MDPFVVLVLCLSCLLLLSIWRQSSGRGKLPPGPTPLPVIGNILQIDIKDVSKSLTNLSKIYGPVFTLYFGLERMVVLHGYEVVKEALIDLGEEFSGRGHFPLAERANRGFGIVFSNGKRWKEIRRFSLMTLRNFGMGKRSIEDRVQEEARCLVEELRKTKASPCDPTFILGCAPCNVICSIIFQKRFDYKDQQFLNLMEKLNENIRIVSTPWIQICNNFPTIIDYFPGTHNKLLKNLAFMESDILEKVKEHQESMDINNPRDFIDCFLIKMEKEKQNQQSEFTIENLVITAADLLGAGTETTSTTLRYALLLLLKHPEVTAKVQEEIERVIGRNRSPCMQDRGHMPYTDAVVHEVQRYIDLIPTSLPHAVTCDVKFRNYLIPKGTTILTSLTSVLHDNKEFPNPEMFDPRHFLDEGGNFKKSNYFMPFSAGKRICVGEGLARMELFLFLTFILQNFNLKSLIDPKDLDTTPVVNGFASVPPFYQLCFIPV
# Procedure, shortened: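 Luminescent read-out of luciferin formed from Luciferin-H EGE (10uM, equal to KM). Enzyme 5nM in 50mM KPO4; compound added, 10 min at 37C, then NADPH regenerating system for 60 min at 37C. Full inhibition defined by 57uM ketoconazole.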
# [14] = Cell Viability - BJ (AID 421; calls by dose curve;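 further: potency means the concentration at half of the fitted maximal effect; cells exposed to compound for 40 hours at 37 °C before readout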); conditions: BJ fibroblast viability, qHTS
# Procedure, shortened: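 Quantitative HTS: ATP depletion in BJ cells after 40 hr compound exposure in complete culture medium, detected with CellTiter-Glo; AC50 from standard Hill fits.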
# [15] = Cell Viability - Hek293 (AID 427;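 active means compounds whose dose-response curve shows a full or clear partial loss of cell viability, called from curve shape rather than a numeric limit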;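 further: potency means the concentration at half of the fitted maximal effect; cells exposed to compound for 40 hours at 37 °C before reading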); conditions: qHTS
# Procedure, shortened: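 AC50 values derive from Hill-modelled concentration-response of ATP-based luminescence, normalized between DMSO-only and 100 uM tamoxifen controls. Cells were exposed in complete culture medium for 40 hr at 37 °C before detection.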
# [16] = Cell Viability - HepG2 (AID 433; calls by dose curve;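 further: potency means the concentration at half of the fitted maximal effect; potency for ATP loss meaning cytotoxicity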); conditions: qHTS
# Procedure, shortened: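 Read-out is luciferase-based quantitation of cellular ATP as a measure of viable HepG2 cells after 40 h treatment at 37 °C. Signal decrease is scaled between DMSO-only and 100 uM tamoxifen controls, with AC50 fitted by the Hill equation.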
# [17] = Cell Viability - MRC5 (AID 434; calls by dose curve;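 further: potency means the concentration at half of the fitted maximal effect; potency reflects cytotoxicity seen as loss of intracellular ATP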); conditions: MRC5 lung fibroblast viability, qHTS
# Procedure, shortened: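 MRC5 normal human lung fibroblasts, 1500 cells/well, exposed to compound for 40 hr at 37 C. Cellular ATP was read by CellTiter-Glo luminescence; data normalized to DMSO and 100 uM tamoxifen, with AC50 from Hill fits.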
# [18] = Cell Viability - SK-N-SH (AID 435; calls by dose curve;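 further: potency means the concentration at half of the fitted maximal effect; compound exposure lasted 40 h at 37 °C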); conditions: SK-N-SH neuroblastoma cell viability qHTS
# Procedure, shortened: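 Luminescent ATP signal served as the viability read-out after 40 hours of compound treatment of human neuroblastoma SK-N-SH cells. Concentration-response data, scaled between DMSO and 100 uM tamoxifen, gave AC50 values by standard Hill modeling.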
# [19] = Cell Viability - N2a (AID 540); conditions: N2a mouse neuroblastoma cell viability; activity change, negative = cytotoxicity: at 92.2 µM (top of the series);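 further: plate controls were DMSO alone for no effect and tamoxifen control for full effect; nearly all actives have a fitted effect of over 45% in size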
# Procedure, shortened: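 First, 1500 N2a cells per well incubate 5 hr at 37 °C; next, compounds are added and incubated 40 hr at 37 °C; finally CellTiter-Glo is added and luminescence read after 20 min, with AC50 derived by Hill modeling.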
# [20] = Cell Viability - NIH 3T3 (AID 541); conditions: NIH 3T3 cell viability, qHTS; activity change, negative = cytotoxicity: at 92.2 µM (top of the series);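 further: plate controls were DMSO alone for no effect and tamoxifen positive control for full effect; nearly all actives have a fitted effect of over 25% in size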
# Procedure, shortened: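 AC50 values reflect concentration-dependent loss of intracellular ATP in NIH 3T3 cells after 40 hr treatment in complete culture medium, quantified by luciferase-based luminescence.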
smiles,measurement,setting,value
O=C(NCc1ccccn1)c1ccc2nc(-c3ccco3)c(-c3ccco3)nc2c1,Potency,[1],10 µM (active)
Oc1ccc2ccccc2c1N=Nc1nccs1,outcome,[2],inactive
COc1cc([C@H](Cc2ccccc2)NC(C)=O)oc(=O)c1,Potency,[3],37.7 µM (active)
same,Potency,[4],23.9 µM (active)
Cc1cn([C@H]2C[C@H](N=[N+]=[N-])[C@H](CO)O2)c(=O)[nH]c1=O,outcome,[5],inactive
same,Potency,[6],inactive
same,outcome,[7],inactive
same,outcome,[8],inactive
same,Potency,[9],inactive
NS(=O)(=O)c1cc2c(cc1Cl)N[C@H](Cc1ccccc1)NS2(=O)=O,activation,[10],4.65%
COc1ccc2cc1Oc1ccc(cc1)C[C@H]1c3cc(c(OC)cc3CCN1C)Oc1c(OC)c(OC)cc3c1[C@@H](C2)N(C)CC3,Potency,[11],inactive
same,Potency,[12],inactive
same,Potency,[13],inactive
O=C(O)c1cc(N=Nc2ccc([N+](=O)[O-])cc2)ccc1O,Potency,[14],> 92 µM
same,Potency,[15],> 92 µM
same,Potency,[16],> 92 µM
same,Potency,[17],> 92 µM
same,Potency,[18],> 92 µM
same,"activity change, negative = cytotoxicity",[19],-5.65%
same,"activity change, negative = cytotoxicity",[20],-24.1%
CN(C)[C@H]1C(=O)C(C(=O)NCN2CCCC2)=C(O)[C@]2(O)C(=O)C3=C(O)c4c(O)cccc4[C@](C)(O)[C@H]3C[C@H]12,Potency,[1],0.0794 µM (active)

# From PubChem BioAssay (NCATS)
